In PubChem BioAssay (EPA / NIEHS):
Values joined by “and” are separate entries in the source; they are usually repeats but may differ in a detail not shown here. Equal values may be shown once. Some compounds were tested as several samples or in several runs, with calls that do not always agree. Active and inactive are the calls of the source. The calls were made as follows: active = hit-call score of the fitted dose curve at least 0.9, where 1 is the maximum; inactive = score below 0.9.

Experiments:
[1] = ATG_ISRE_CIS: Attagene CIS-FACTORIAL HepG2 Assay for human Interferon Regulatory Factor 1 (IRF1) binding to an Interferon-Stimulated Response Element (ISRE) (AID 2282948); settings: HepG2 ISRE cis-reporter (Attagene), mRNA transcription readout; actives raise or lower the signal
How it was run: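 Read-out: fluorescent RT-PCR products resolved by capillary electrophoresis, reporting endogenous transcription factor activity via ISRE-driven reporter mRNA in transfected HepG2 cells dosed for 24 h; gain or loss fitted relative to DMSO.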

[2] = ATG_M_32_CIS: Attagene CIS-FACTORIAL HepG2 Assay for M32 Transcription Factor (Internal Marker) (AID 2282949); settings: HepG2 Attagene cis-factorial M32 reporter, mRNA; actives raise or lower the signal;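 also: background control marker of the multiplexed CIS panel rather than a real target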
How it was run: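 HepG2 transfectants (cis-regulated reporter transcription units) dosed 24 h. Reporter mRNA by RT-PCR plus CE, analysed as gain or loss relative to DMSO.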

[3] = ATG_M_06_CIS: Attagene CIS-FACTORIAL HepG2 Assay for M06 Transcription Factor (Internal Marker) (AID 2282950); settings: HepG2 Attagene CIS-FACTORIAL M06 internal marker reporter; actives raise or lower the signal
How it was run: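 Read-out is fluorescence of labelled reporter cDNA fragments resolved by capillary electrophoresis after RT-PCR. Cells: HepG2 carrying transfected cis-promoter reporter units, treated 24 h. Gain or loss of signal fitted relative to DMSO.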

[4] = molecular target: Hypoxia-inducible factor 1-alpha (Homo sapiens) (UniProt Q16665); test: ATG_HIF1a_CIS: Attagene CIS-FACTORIAL HepG2 Assay for human Hypoxia Inducible Factor 1 (HIF1A) (AID 2282951); settings: HepG2 Attagene cis-factorial HIF1a reporter transcription; actives raise or lower the signal
Sequence of Hypoxia-inducible factor 1-alpha (Homo sapiens) (Q16665 whole entry, looked up): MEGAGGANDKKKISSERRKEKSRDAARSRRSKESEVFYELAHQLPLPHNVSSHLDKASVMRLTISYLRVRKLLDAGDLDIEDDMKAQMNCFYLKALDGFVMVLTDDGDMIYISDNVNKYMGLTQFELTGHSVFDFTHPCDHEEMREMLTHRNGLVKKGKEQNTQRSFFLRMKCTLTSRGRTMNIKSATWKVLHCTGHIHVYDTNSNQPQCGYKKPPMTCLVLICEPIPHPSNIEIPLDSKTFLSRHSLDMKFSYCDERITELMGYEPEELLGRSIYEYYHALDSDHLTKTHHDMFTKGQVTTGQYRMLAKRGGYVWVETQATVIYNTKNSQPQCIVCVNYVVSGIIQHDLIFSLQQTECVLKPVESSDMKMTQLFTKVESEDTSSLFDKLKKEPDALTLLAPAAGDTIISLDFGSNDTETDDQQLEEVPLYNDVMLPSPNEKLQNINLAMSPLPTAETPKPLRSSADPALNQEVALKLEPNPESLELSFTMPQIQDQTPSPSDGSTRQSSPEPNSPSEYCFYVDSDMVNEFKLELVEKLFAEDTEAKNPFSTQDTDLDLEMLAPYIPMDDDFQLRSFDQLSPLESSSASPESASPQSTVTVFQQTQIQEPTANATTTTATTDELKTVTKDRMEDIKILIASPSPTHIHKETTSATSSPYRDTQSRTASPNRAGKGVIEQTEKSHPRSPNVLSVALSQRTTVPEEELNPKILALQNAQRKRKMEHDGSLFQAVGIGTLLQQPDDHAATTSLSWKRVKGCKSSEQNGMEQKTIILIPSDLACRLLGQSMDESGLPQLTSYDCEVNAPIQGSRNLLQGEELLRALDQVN
How it was run: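 HepG2 cells transiently transfected with multiplexed cis-promoter reporter units; reporter mRNA read 24 h after dosing by RT-PCR, 6-FAM primer-extension labelling, HpaI digestion and capillary electrophoresis. Bidirectional fit versus DMSO baseline.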

[5] = molecular target: Hepatocyte nuclear factor 6 (Homo sapiens) (UniProt Q9UBC0); test: ATG_HNF6_CIS: Attagene CIS-FACTORIAL HepG2 Assay for human Hepatocyte Nuclear Factor 6 (HNF6) (AID 2282952); settings: HepG2 Attagene cis-factorial HNF6 reporter transcription; actives raise or lower the signal
Sequence of Hepatocyte nuclear factor 6 (Homo sapiens) (Q9UBC0 whole entry, looked up, the tested form may be a part): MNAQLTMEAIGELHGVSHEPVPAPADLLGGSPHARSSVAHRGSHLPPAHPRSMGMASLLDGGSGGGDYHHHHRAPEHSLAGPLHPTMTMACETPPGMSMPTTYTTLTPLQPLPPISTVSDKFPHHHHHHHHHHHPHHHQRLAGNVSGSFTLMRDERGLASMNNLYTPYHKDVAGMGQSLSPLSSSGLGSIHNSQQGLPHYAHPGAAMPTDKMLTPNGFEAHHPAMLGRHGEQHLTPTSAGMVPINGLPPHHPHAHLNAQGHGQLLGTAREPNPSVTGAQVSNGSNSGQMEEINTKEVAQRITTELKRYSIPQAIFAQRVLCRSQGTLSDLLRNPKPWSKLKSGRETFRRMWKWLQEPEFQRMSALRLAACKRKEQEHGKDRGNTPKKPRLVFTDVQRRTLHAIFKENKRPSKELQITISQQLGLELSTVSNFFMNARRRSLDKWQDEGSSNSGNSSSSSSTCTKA
How it was run: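 Using cis-element reporters in HepG2 liver cells, the assay tracks endogenous factor-driven transcription 24 h post-dosing. Signal comes from 6-FAM-labelled, HpaI-digested RT-PCR fragments, with gain or loss scored against DMSO.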

[6] = molecular target: Heat shock factor protein 1 (Homo sapiens) (UniProt Q00613); test: ATG_HSE_CIS: Attagene CIS-FACTORIAL HepG2 Assay for human Heat Shock Transcription Factor 1 (HSE) (AID 2282953); settings: HepG2 HSE cis-reporter, Attagene RNA transcription; actives raise or lower the signal
Sequence of Heat shock factor protein 1 (Homo sapiens) (Q00613 whole entry, looked up): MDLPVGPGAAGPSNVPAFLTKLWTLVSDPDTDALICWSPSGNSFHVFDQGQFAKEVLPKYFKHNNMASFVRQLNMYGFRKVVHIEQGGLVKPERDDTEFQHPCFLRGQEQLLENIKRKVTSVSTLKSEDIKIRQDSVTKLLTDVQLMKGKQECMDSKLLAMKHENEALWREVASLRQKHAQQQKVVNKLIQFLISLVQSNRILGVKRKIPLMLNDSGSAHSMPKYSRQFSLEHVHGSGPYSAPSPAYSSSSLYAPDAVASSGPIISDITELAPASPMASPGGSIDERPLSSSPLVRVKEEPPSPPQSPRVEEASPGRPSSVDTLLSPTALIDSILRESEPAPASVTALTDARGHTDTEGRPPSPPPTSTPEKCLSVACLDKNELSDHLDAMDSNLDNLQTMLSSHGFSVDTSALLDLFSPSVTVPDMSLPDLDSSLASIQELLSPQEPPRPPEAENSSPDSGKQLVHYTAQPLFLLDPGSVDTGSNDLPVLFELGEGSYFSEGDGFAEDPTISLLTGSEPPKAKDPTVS
How it was run: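 HepG2, transient MRTU transfection, cis-promoter reporters (endogenous TF activity). 24 h compound. RNA → oligo(dT) RT → PCR → 6-FAM primer extension → HpaI cut → CE. Bidirectional fit vs DMSO.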

[7] = ATG_MRE_CIS: Attagene CIS-FACTORIAL HepG2 Assay for human Metal Responsive Element (MRE) (AID 2282954); settings: HepG2 MRE cis-reporter transcription, Attagene multiplex; actives raise or lower the signal
How it was run: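 Endogenous MRE-dependent transcription read as reporter mRNA in transiently transfected human HepG2 cells at 24 h. RNA reverse-transcribed, PCR-amplified, labelled and resolved by capillary electrophoresis; gain or loss relative to DMSO.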

[8] = ATG_PBREM_CIS: Attagene CIS-FACTORIAL HepG2 Assay for human Phenobarbital-responsive Enhancer Module (PBREM) (AID 2282955); settings: HepG2 PBREM cis-reporter, Attagene multiplexed transcription; actives raise or lower the signal
How it was run: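 HepG2 cells transiently transfected with multiple cis-regulated reporter transcription units; endogenous factor activity at the PBREM element measured as reporter mRNA 24 h after dosing, via RT-PCR and capillary electrophoresis of fluorescent fragments; bidirectional fitting versus DMSO.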

[9] = molecular target: Paired box protein Pax-6 (Homo sapiens) (UniProt P26367); test: ATG_Pax6_CIS: Attagene CIS-FACTORIAL HepG2 Assay for human Paired Box 6 (PAX6) (AID 2282956); settings: HepG2 CIS-FACTORIAL PAX6 reporter transcription, RNA readout; actives raise or lower the signal
Sequence of Paired box protein Pax-6 (Homo sapiens) (P26367 whole entry, looked up): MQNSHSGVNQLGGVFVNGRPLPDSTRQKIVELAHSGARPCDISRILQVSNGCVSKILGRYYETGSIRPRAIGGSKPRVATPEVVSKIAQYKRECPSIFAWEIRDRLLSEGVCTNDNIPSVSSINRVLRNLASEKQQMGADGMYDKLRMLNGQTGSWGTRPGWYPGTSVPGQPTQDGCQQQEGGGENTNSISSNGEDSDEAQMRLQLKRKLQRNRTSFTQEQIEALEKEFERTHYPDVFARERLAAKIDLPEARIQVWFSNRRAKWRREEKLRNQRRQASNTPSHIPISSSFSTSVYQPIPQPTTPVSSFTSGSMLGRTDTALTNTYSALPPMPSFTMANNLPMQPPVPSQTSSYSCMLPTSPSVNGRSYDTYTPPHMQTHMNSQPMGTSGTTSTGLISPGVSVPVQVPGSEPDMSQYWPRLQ
How it was run: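 Readout: reporter transcript fluorescence after RT-PCR and capillary electrophoresis. Cells: HepG2, transiently transfected with cis-regulated MRTUs. Exposure 24 h. Gain or loss of signal fitted bidirectionally relative to DMSO.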

[10] = ATG_PXRE_CIS: Attagene CIS-FACTORIAL HepG2 Assay for human Pregnane X Receptor Element (PXRE) (AID 2282957); settings: HepG2 Attagene CIS-FACTORIAL PXRE reporter, mRNA; actives raise or lower the signal
How it was run: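 Using HepG2 transfected with multiple reporter transcription units, endogenous factor-driven transcription was scored as reporter mRNA after 24 h exposure.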

Measured: AC50

OC[C@@H](O)[C@H]1O[C@@H]2O[C@H](C(Cl)(Cl)Cl)O[C@@H]2[C@H]1O
inactive: all assays above

CC(C)C(C)(N)C#N (stereo not given)
not listed: [10]
inactive: all other assays above

CC[N+](CC)(CC)CC
inactive: all assays above

CC1(C)[C@H](C(=O)O[C@H](C#N)c2cccc(Oc3ccccc3)c2)[C@@H]1/C=C(\Cl)C(F)(F)F
active: [8] 1.16 µM | [10] 384 nM and 683 nM
inactive: [1] | [2] | [3] | [4] | [5] | [6] | [7] | [8] | [9]

C1CN2CCN1CC2
active: [4] 50.5 µM
not listed: [10]
inactive: all other assays above

CCOC(=O)OC1=C(c2cc(C)ccc2C)C(=O)NC12CCC(OC)CC2 (stereo not given)
inactive: all assays above

ClCc1ccccc1Cl
active: [5] 100 µM | [6] 164 µM
not listed: [9] | [10]
inactive: all other assays above

CC(C)(C1CCC(O)CC1)C1CCC(O)CC1 (stereo not given)
active: [10] 35.3 µM
inactive: all other assays above

O=[N+]([O-])c1ccc(Nc2ccccc2)cc1
active: [1] 130 µM | [7] 80.4 µM | [8] 23.8 µM
not listed: [10]
inactive: all other assays above

O=C(CCl)Nc1ccccc1
active: [1] 54.9 µM | [2] 134 µM | [4] 69.2 µM | [6] 49 µM | [7] 56.4 µM | [9] 72.6 µM | [10] 33.4 µM
inactive: [3] | [5] | [8]

CC(C)(COCC1CO1)COCC1CO1 (stereo not given)
active: [7] 100 µM | [10] 27.3 µM
inactive: all other assays above

O=C(Cc1ccccc1)OCCc1ccccc1
not listed: [8] | [9] | [10]
inactive: all other assays above

O=C(O)COc1ccc(Cl)cc1
inactive: all assays above

COc1nn(C(=O)NS(=O)(=O)c2ccccc2OC(F)(F)F)c(=O)n1C
inactive: all assays above

O=c1oc2ccccc2c(O)c1C(CC(O)c1ccc(-c2ccc(Br)cc2)cc1)c1ccccc1 (stereo not given)
active: [1] 24.9 µM | [4] 14.6 µM | [6] 48.7 µM and 59.6 µM | [8] 31.7 µM | [9] 46.5 µM and 31.9 µM
inactive: [1] | [2] | [4] | [5] | [8]

C=CCOC(F)(C(F)(F)F)C(F)(F)F
inactive: all assays above

Brc1ccc(Br)cc1
not listed: [10]
inactive: all other assays above

Nc1ccc(N)cc1
inactive: [1] | [2] | [4] | [5] | [7] | [8] | [9]
active: [1] 100 µM | [4] 100 µM

Fc1cccc(Cl)c1CCl
active: [6] 159 µM | [9] 73.9 µM
inactive: all other assays above

CC(c1ccc(O)cc1)c1ccc(O)cc1
active: [6] 168 µM | [7] 100 µM | [10] 27.6 µM
inactive: all other assays above

[Cl][Sn]([c]1ccccc1)([c]1ccccc1)[c]1ccccc1
active: [4] 0.252 µM | [5] 1.62 µM | [6] 0.243 µM | [7] 0.23 µM | [9] 0.248 µM
inactive: [1] | [2] | [3] | [8] | [10]

O=NN1CCCCCCC1
active: [10] 47.4 µM
inactive: all other assays above

NC(=O)CCl
active: [10] 27.2 µM
inactive: all other assays above

Cc1cc(SCc2sc(-c3ccc(C(F)(F)F)c(F)c3)nc2C)ccc1OCC(=O)O
inactive: [2] | [3] | [5] | [8]
active: [1] 42.8 µM | [4] 17.2 µM | [6] 50.9 µM | [7] 24.5 µM | [9] 33.4 µM

c1ccc2c(c1)Oc1ccccc1O2
active: [10] 75.9 µM
inactive: all other assays above

O=C=Nc1ccc(Cl)cc1
not listed: [10]
inactive: all other assays above

CCCCC(CC)COC(=O)Cl (stereo not given)
not listed: [10]
inactive: all other assays above

CC(=Cc1ccccc1)[N+](=O)[O-]
active: [1] 7.14 µM | [6] 4.41 µM | [8] 13.7 µM | [9] 11.1 µM | [10] 4.02 µM
inactive: all other assays above

CCC(C)(C#N)N=NC(C)(C#N)CC (stereo not given)
not listed: [10]
inactive: all other assays above

COC(=O)c1cc(Oc2ccc(Cl)cc2Cl)ccc1[N+](=O)[O-]
active: [4] 21.3 µM | [7] 17.9 µM | [8] 11.8 µM | [10] 5.12 µM
inactive: all other assays above

CCCCCCCCCCCCCCC(Br)C(=O)O (stereo not given)
active: [2] 164 µM | [3] 183 µM | [4] 150 µM | [5] 187 µM | [6] 154 µM | [7] 161 µM | [8] 100 µM | [9] 142 µM
inactive: [1] | [10]

CC(C)[N+](=O)[O-]
inactive: all assays above

ClCc1ccccc1CCl
active: [1] 45.9 µM | [5] 23.1 µM | [6] 21.7 µM | [9] 25.7 µM | [10] 18.3 µM
inactive: all other assays above

CCCCCCCCCCCCOS(=O)(=O)O
active: [4] 11.1 µM | [7] 2.2 µM
inactive: [1] | [2] | [3] | [4] | [5] | [7] | [9] | [10]

O=CCCl
inactive: [2] | [3]
active: [1] 51.9 µM | [4] 55 µM | [5] 32.6 µM | [6] 48.6 µM | [7] 43.2 µM | [8] 25.2 µM | [9] 42.5 µM

C=CCN=C=S
inactive: all assays above

Clc1cccc(Cl)c1Cl
inactive: all assays above

CC(F)(F)CC(F)(F)F
not listed: [10]
inactive: all other assays above

c1cc[c]([Sb]([c]2ccccc2)[c]2ccccc2)cc1
active: [10] 2.1 µM
inactive: all other assays above

COP(=S)(OC)Oc1cc(Cl)c(I)cc1Cl
inactive: [2] | [3] | [8]
active: [1] 48.7 µM | [4] 33.4 µM | [5] 27.2 µM | [6] 62.1 µM | [7] 37.5 µM | [9] 33.4 µM | [10] 8.06 µM

BrCc1ccc(Br)cc1
inactive: all assays above

C1CCC(C2CCCCC2)CC1
inactive: all assays above

Oc1c(Br)cc(Br)cc1Br
active: [7] 78.7 µM | [8] 20.9 µM | [10] 5.82 µM
inactive: all other assays above

Nc1nc(N)nc(Cl)n1
inactive: all assays above

COCCl
inactive: all assays above

CC(C=O)Cc1ccc2c(c1)OCO2 (stereo not given)
active: [10] 17 µM
inactive: all other assays above

O=C(NC(=O)c1c(F)cccc1F)Nc1ccc(Cl)cc1
inactive: all assays above
